Where “and” joins values, the source holds several entries; their conditions need not be identical. Identical values can stand only once. Inconclusive results are not listed. Some compounds were tested as several samples or in several runs, with calls that do not always agree. Calls of active or inactive are those of the source. The calls were made as follows, unless noted: active = hit-call score of the fitted dose curve at least 0.9, where 1 is the maximum; inconclusive = response in the unintended direction; inactive = score below 0.9.
Legend:
[1] = target: Estrogen-related receptor gamma (Homo sapiens) (UniProt P62508); assay: ATG_ERRg_TRANS: Attagene TRANS-FACTORIAL HepG2 Assay for human Estrogen-Related Receptor gamma (ERRg) (AID 2282977); settings: HepG2 Attagene TRANS reporter, ERRg transactivation;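 also: hits increase reporter signal over DMSO so potencies reflect activators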
Outline: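 Readout: fluorescent reporter-mRNA fragments resolved by capillary electrophoresis after RT-PCR and HpaI cut. Cells: transiently transfected HepG2 carrying GAL4-UAS reporters driven by exogenous NR-Gal4 chimeras, dosed 24 h. Activity fitted upward relative to DMSO baseline.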

[2] = target: Bile acid receptor (Homo sapiens) (UniProt Q96RI1); assay: ATG_FXR_TRANS: Attagene TRANS-FACTORIAL HepG2 Assay for Farnesoid X Receptor (FXR) (AID 2282979); settings: HepG2 Attagene TRANS FXR-GAL4 reporter transcription;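 also: hits raise reporter mRNA above DMSO so AC50 marks FXR activation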
Outline: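 Read-out: fluorescent reporter transcripts quantified by capillary electrophoresis after RT-PCR of total RNA. Source cells were HepG2 transiently carrying chimeric NR-GAL4 plus GAL4-UAS reporter units, dosed 24 h. Activity fitted upward relative to DMSO baseline.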

[3] = target: Oxysterols receptor LXR-alpha (Homo sapiens) (UniProt Q13133); assay: ATG_LXRa_TRANS: Attagene TRANS-FACTORIAL HepG2 Assay for human Liver X Receptor alpha (LXRa) (AID 2282980); settings: HepG2 Attagene TRANS reporter, LXRa transactivation
Outline: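 Read-out: reporter transcript levels by RT-PCR plus capillary electrophoresis, fluorescence intensity. Transiently transfected HepG2, exogenous NR-GAL4 chimera, GAL4-UAS reporters; 24 h compound exposure. Activity = increase over DMSO negative control.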

[4] = target: Hepatocyte nuclear factor 4-alpha (Homo sapiens) (UniProt P41235); assay: ATG_HNF4a_TRANS: Attagene TRANS-FACTORIAL HepG2 Assay for human Hepatocyte Nuclear Factor 4 alpha (HNF4a) (AID 2282982); settings: HepG2 HNF4a transactivation reporter, mRNA readout
Outline: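 Multiplexed reporter assay: transfected HepG2, 24 h exposure, total RNA → oligo(dT) RT → PCR → 6-FAM extension → HpaI digest → CE fluorescence. DMSO = negative control.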

[5] = ATG_M_32_TRANS: Attagene TRANS-FACTORIAL HepG2 Assay for M32 Transcription Factor (Internal Marker) (AID 2282984); settings: HepG2 Attagene TRANS M32 internal marker reporter;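 also: transcript level of a background control reporter unit measured by RT-PCR and capillary electrophoresis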
Outline: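 Cell-based TRANS-format assay in HepG2: exogenous chimeric GAL4 reporter units transiently expressed, compounds applied 24 h. Reporter mRNA detected by RT-PCR plus capillary electrophoresis; this readout is an internal background marker.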

[6] = target: Nuclear receptor subfamily 4 group A member 2 (Homo sapiens) (UniProt P43354); assay: ATG_NURR1_TRANS: Attagene TRANS-FACTORIAL HepG2 Assay for human Nuclear Receptor Related Protein 1 (NURR1) (AID 2282985); settings: HepG2 Attagene TRANS reporter, mRNA readout
Outline: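 Measures transcriptional activation by an exogenous NR-Gal4 chimera in transfected HepG2 liver cells. After 24 h, reporter RNA is reverse-transcribed, amplified and resolved by capillary electrophoresis; DMSO defines baseline.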

[7] = target: Transcriptional activator Myb (Homo sapiens) (UniProt P10242); assay: ATG_Myb_CIS: Attagene CIS-FACTORIAL HepG2 Assay for human Myeloblastosis (Myb) Proto-Oncogene Transcription Factor (AID 2282986; active = hit-call score of the fitted dose curve at least 0.9, where 1 is the maximum; inactive = score below 0.9); settings: HepG2 Attagene CIS-FACTORIAL Myb reporter transcription; actives raise or lower the signal
Outline: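 After 24 h of compound dosing, total RNA from transfected HepG2 cells is reverse-transcribed and the reporter sequences amplified, labeled and separated by capillary electrophoresis. Values come from bidirectional fitting against DMSO.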

[8] = target: Oxysterols receptor LXR-beta (Homo sapiens) (UniProt P55055); assay: ATG_LXRb_TRANS: Attagene TRANS-FACTORIAL HepG2 Assay for human Liver X Receptor beta (LXRb) (AID 2282981); settings: HepG2 Attagene TRANS GAL4-LXRb reporter, mRNA
Outline: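 After 24 h of chemical treatment, transfected HepG2 cells yield total RNA; reporter cDNA is PCR-amplified, FAM-labelled, HpaI-cut and run on capillary electrophoresis. Signal reflects chimeric LXRb-Gal4 activity on GAL4-UAS reporters.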

[9] = ATG_M_06_TRANS: Attagene TRANS-FACTORIAL HepG2 Assay for M06 Transcription Factor (Internal Marker) (AID 2282983); settings: HepG2 Attagene TRANS M06 internal marker reporter;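 as to AC50: potency for rise in reporter mRNA above DMSO baseline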
Outline: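 Read-out: fluorescent reporter cDNA fragments resolved by capillary electrophoresis after RT-PCR and HpaI cut. Source cells were HepG2 carrying transfected multi-reporter GAL4 constructs, dosed 24 h. Increase over DMSO control analysed.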

[10] = target: Glucocorticoid receptor (Homo sapiens) (UniProt P04150); assay: ATG_GR_TRANS: Attagene TRANS-FACTORIAL HepG2 Assay for human Glucocorticoid Receptor (GR) (AID 2282978); settings: HepG2 Attagene TRANS GR reporter, mRNA transcription;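 also: activators score as hits since higher reporter transcript over DMSO is fitted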
Outline: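 After 24 h incubation with test chemical, transfected HepG2 cells were lysed for RNA; reporter cDNA was amplified, FAM-labelled, HpaI-digested and sized on a capillary analyser. Signal gain relative to DMSO was scored.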

Chain of Glucocorticoid receptor (Homo sapiens) (P04150 whole entry, looked up): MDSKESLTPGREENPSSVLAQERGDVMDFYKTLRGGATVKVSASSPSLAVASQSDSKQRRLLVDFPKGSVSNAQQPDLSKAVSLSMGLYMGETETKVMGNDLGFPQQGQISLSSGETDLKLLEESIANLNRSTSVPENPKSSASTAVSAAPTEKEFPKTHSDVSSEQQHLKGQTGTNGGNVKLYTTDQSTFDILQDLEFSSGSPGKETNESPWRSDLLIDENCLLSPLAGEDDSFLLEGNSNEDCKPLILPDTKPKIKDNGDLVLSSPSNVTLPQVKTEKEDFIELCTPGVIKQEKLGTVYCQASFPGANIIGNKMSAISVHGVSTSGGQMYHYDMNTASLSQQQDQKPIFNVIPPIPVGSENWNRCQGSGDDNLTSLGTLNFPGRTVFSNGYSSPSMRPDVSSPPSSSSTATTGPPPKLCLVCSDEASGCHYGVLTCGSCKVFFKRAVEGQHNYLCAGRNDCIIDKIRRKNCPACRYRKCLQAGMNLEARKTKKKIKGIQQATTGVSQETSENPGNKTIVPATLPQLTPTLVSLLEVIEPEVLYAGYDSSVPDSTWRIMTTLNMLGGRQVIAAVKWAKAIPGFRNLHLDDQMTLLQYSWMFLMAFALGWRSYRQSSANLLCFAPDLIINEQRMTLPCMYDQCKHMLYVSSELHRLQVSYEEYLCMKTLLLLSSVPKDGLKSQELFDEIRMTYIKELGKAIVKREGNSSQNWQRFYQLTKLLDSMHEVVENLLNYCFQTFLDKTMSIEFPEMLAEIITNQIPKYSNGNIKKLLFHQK
Chain of Oxysterols receptor LXR-alpha (Homo sapiens) (Q13133 whole entry, looked up, the tested form may be a part): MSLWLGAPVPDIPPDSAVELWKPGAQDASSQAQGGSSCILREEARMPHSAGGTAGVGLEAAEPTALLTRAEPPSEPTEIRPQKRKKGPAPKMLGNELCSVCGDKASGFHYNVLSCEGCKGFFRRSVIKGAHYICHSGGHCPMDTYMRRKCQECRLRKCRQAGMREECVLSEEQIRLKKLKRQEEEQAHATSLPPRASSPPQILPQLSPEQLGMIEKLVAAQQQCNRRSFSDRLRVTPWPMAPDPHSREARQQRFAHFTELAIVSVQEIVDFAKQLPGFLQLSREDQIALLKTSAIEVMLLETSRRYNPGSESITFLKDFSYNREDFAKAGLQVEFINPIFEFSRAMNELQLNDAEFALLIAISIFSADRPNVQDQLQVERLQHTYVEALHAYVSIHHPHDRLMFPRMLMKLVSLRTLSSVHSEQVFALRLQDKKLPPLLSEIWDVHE
Chain of Estrogen-related receptor gamma (Homo sapiens) (P62508 whole entry, looked up, the tested form may be a part): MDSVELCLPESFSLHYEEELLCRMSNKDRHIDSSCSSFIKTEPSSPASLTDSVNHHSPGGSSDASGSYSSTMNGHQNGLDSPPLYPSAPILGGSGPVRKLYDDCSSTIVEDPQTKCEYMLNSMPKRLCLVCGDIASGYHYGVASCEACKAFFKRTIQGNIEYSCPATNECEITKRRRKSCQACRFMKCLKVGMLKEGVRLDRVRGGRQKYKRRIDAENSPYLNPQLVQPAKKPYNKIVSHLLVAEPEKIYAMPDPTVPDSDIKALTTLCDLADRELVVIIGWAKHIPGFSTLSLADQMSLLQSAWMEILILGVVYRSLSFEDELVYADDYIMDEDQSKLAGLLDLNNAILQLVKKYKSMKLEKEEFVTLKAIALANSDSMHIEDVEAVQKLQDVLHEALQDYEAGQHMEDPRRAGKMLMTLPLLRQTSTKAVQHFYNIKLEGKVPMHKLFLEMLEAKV
Chain of Oxysterols receptor LXR-beta (Homo sapiens) (P55055 whole entry, looked up, the tested form may be a part): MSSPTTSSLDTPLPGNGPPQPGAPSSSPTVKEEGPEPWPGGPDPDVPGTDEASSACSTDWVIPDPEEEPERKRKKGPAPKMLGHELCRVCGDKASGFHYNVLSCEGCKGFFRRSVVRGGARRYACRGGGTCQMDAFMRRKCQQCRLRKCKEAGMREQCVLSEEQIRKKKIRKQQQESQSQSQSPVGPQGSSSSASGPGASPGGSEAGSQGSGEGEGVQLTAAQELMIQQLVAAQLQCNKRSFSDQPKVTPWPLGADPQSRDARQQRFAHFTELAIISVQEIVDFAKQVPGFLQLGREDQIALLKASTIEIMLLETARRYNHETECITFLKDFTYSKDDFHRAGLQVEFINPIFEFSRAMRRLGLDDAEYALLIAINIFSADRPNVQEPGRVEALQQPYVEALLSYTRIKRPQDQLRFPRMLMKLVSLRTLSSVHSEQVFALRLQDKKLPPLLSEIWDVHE
Chain of Transcriptional activator Myb (Homo sapiens) (P10242 whole entry, looked up): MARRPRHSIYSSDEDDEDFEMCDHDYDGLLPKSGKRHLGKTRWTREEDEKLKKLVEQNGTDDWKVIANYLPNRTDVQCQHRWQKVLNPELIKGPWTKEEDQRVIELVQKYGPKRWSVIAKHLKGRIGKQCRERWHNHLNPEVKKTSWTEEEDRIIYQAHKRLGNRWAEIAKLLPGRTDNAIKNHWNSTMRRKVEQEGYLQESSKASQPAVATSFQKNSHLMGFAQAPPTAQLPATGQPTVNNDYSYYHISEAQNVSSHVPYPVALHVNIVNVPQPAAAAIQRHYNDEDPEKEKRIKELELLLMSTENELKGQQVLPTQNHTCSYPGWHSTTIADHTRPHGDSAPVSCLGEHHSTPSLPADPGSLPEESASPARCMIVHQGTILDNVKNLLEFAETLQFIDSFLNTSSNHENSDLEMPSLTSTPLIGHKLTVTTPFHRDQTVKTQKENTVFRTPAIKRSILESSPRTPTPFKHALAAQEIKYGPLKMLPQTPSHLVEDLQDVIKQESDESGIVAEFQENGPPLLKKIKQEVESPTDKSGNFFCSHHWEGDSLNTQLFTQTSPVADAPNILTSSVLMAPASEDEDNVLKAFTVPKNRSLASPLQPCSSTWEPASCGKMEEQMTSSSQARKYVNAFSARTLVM
Chain of Hepatocyte nuclear factor 4-alpha (Homo sapiens) (P41235 whole entry, looked up): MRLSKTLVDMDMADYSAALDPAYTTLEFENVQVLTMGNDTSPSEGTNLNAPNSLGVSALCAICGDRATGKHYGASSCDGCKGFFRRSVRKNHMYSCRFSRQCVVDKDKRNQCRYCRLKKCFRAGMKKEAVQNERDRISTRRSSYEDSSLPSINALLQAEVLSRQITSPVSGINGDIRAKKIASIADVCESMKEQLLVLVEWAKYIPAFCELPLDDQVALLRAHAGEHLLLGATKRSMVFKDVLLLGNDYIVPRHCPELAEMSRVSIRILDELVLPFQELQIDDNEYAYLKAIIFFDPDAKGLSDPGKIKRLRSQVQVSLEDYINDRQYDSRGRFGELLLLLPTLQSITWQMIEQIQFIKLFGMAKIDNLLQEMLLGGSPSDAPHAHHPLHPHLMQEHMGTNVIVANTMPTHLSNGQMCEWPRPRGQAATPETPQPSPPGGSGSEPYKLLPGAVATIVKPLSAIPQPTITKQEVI
Chain of Nuclear receptor subfamily 4 group A member 2 (Homo sapiens) (P43354 whole entry, looked up, the tested form may be a part): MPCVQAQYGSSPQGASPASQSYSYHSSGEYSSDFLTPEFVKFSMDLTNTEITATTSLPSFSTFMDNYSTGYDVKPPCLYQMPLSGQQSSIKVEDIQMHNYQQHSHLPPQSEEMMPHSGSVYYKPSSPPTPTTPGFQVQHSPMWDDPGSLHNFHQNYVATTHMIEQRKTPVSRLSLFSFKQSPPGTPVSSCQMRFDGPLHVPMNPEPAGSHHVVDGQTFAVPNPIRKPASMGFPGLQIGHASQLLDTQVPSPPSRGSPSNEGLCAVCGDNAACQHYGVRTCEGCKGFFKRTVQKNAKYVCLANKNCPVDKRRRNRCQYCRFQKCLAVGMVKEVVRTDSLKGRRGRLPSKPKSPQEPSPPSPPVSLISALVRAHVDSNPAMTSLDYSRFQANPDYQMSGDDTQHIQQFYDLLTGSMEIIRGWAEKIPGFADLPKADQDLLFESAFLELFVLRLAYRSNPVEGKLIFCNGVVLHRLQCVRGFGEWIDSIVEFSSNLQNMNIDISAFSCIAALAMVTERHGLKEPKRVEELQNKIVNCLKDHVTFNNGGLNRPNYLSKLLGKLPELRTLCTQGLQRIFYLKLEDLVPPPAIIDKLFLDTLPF
Chain of Bile acid receptor (Homo sapiens) (Q96RI1 whole entry, looked up, the tested form may be a part): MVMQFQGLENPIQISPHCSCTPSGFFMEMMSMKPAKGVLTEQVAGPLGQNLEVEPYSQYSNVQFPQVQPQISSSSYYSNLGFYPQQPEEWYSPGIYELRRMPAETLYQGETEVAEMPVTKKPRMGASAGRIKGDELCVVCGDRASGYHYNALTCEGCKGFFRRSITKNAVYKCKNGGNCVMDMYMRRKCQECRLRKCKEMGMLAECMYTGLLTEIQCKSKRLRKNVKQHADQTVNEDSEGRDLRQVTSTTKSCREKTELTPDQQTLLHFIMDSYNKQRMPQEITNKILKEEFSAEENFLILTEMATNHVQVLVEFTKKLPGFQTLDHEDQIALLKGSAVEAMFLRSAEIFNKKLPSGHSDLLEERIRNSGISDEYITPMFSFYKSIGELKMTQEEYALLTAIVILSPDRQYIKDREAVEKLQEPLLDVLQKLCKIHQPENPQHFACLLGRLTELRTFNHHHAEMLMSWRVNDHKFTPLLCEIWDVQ

SMILES: OCC(F)(F)C(F)(F)C(F)(F)C(F)(F)C(F)(F)C(F)F
- outcome [1]: inactive
- outcome [2]: inactive
- outcome [3]: inactive
- outcome [4]: inactive
- outcome [5]: inactive
- outcome [6]: inactive
- outcome [7]: inactive

SMILES: CCO[Si](CCC(F)(F)C(F)(F)C(F)(F)C(F)(F)C(F)(F)C(F)(F)F)(OCC)OCC
- outcome [1]: inactive
- outcome [2]: inactive
- outcome [3]: inactive
- outcome [8]: inactive
- outcome [9]: inactive
- outcome [5]: inactive
- outcome [6]: inactive
- outcome [7]: inactive

SMILES: FC(F)(F)C(F)(F)C(F)(F)C(F)(F)C(F)(F)C(F)(F)C(F)(F)Br
- outcome [1]: inactive
- outcome [2]: inactive
- outcome [3]: inactive
- outcome [8]: inactive
- outcome [9]: inactive
- outcome [7]: inactive

SMILES: c1ccc(B(c2ccccc2)c2ccccc2)cc1
- outcome [1]: inactive
- outcome [2]: inactive
- outcome [3]: inactive
- outcome [9]: inactive
- outcome [7]: inactive

SMILES: FC(F)(F)C(F)(F)C(F)(F)CI
- outcome [1]: inactive
- outcome [2]: inactive
- outcome [3]: inactive
- outcome [8]: inactive
- outcome [4]: inactive
- outcome [7]: inactive

SMILES: O=S(=O)(OCC(F)F)C(F)(F)F
- outcome [1]: inactive
- outcome [2]: inactive
- outcome [3]: inactive
- outcome [8]: inactive
- outcome [9]: inactive
- outcome [6]: inactive
- outcome [7]: inactive

SMILES: FC(F)(F)C(F)(F)CNCC(F)(F)C(F)(F)F
- outcome [1]: inactive
- outcome [2]: inactive
- outcome [3]: inactive
- outcome [8]: inactive
- outcome [9]: inactive
- outcome [6]: inactive
- outcome [7]: inactive

SMILES: CCCCCCOC(=O)c1ccccc1O
- outcome [1]: inactive
- outcome [2]: inactive
- outcome [3]: inactive
- outcome [9]: inactive
- outcome [6]: inactive
- outcome [7]: inactive

SMILES: O=C(O)C(F)(F)C(F)(F)C(F)(F)C(F)(F)C(F)(F)C(F)(F)C(F)(F)C(F)(F)C(F)(F)C(F)F
- outcome [1]: inactive
- outcome [2]: inactive
- AC50 [3]: 50 µM (active)
- AC50 [8]: 78 µM (active)
- outcome [4]: inactive
- outcome [9]: inactive
- outcome [5]: inactive
- AC50 [6]: 28.2 µM (active)
- outcome [7]: inactive

SMILES: FC(F)(F)C(F)(F)C(F)(F)C(F)(F)C(F)(F)C(F)(F)CCS
- outcome [1]: inactive
- outcome [2]: inactive
- outcome [3]: inactive
- outcome [8]: inactive
- outcome [9]: inactive
- outcome [6]: inactive
- outcome [7]: inactive

SMILES: FC(F)(F)C(F)(F)C(F)(F)N(C(F)(F)C(F)(F)C(F)(F)F)C(F)(F)C(F)(F)C(F)(F)F
- outcome [1]: inactive
- outcome [2]: inactive
- outcome [3]: inactive
- outcome [9]: inactive
- outcome [5]: inactive
- outcome [7]: inactive

SMILES: CCCCOc1ccc(N)cc1
- outcome [1]: inactive
- outcome [2]: inactive
- outcome [3]: inactive
- outcome [8]: inactive
- outcome [5]: inactive
- outcome [7]: inactive

SMILES: O=C(O)C(F)(OC(F)(F)C(F)(OC(F)(F)C(F)(OC(F)(F)C(F)(F)C(F)(F)F)C(F)(F)F)C(F)(F)F)C(F)(F)F (configuration not stated)
- outcome [1]: inactive
- outcome [2]: inactive
- outcome [3]: inactive
- outcome [8]: inactive
- outcome [9]: inactive
- outcome [6]: inactive
- outcome [7]: inactive

SMILES: CCCCCCCCCCCCCCCC[N+](C)(C)Cc1ccccc1
- AC50 [1]: 45.2 µM (active)
- outcome [10]: inactive
- outcome [2]: inactive
- outcome [3]: inactive
- outcome [8]: inactive
- outcome [6]: inactive
- outcome [7]: inactive

SMILES: C=C(C)C(=O)OCC(F)(F)C(F)(F)C(F)(F)F
- outcome [1]: inactive
- outcome [10]: inactive
- outcome [2]: inactive
- outcome [3]: inactive
- outcome [8]: inactive
- outcome [9]: inactive
- outcome [6]: inactive
- outcome [7]: inactive

SMILES: [Co]
- outcome [1]: inactive
- outcome [2]: inactive
- outcome [3]: inactive
- outcome [8]: inactive
- outcome [6]: inactive
- outcome [7]: inactive

SMILES: CC(=O)Nc1ccc(N=Nc2cc(C)ccc2O)cc1
- outcome [1]: inactive
- outcome [2]: inactive
- outcome [8]: inactive
- outcome [9]: inactive
- outcome [5]: inactive
- outcome [6]: inactive
- outcome [7]: inactive

SMILES: O=C(O)C(F)(F)C(F)(F)C(F)(F)C(F)(F)C(F)(F)C(F)(F)C(F)(F)C(F)(F)C(F)(F)C(F)(F)C(F)(F)C(F)(F)F
- outcome [1]: inactive
- outcome [10]: inactive
- outcome [2]: inactive
- outcome [3]: inactive
- outcome [8]: inactive
- outcome [4]: inactive
- outcome [9]: inactive
- outcome [5]: inactive
- outcome [6]: inactive
- outcome [7]: inactive

SMILES: Cc1cc(C)cc(O)c1
- outcome [1]: inactive
- outcome [10]: inactive
- outcome [3]: inactive
- outcome [8]: inactive
- outcome [7]: inactive

SMILES: CC(Cc1ccc(O)c(O)c1)C(C)Cc1ccc(O)c(O)c1 (configuration not stated)
- outcome [1]: inactive
- outcome [2]: inactive
- outcome [3]: inactive
- outcome [9]: inactive
- AC50 [6]: 57.1 µM (active)
- outcome [7]: inactive

SMILES: O=C(O)C(F)(F)C(F)(F)C(F)(F)C(F)(F)F
- outcome [1]: inactive
- outcome [10]: inactive
- outcome [2]: inactive
- outcome [3]: inactive
- outcome [8]: inactive
- outcome [9]: inactive
- outcome [7]: inactive

SMILES: C=CC(F)(F)C(F)(F)C(F)(F)C(F)(F)C(F)(F)C(F)(F)C(F)(F)C(F)(F)F
- outcome [1]: inactive
- outcome [10]: inactive
- outcome [2]: inactive
- outcome [3]: inactive
- outcome [8]: inactive
- outcome [9]: inactive
- outcome [5]: inactive
- outcome [6]: inactive
- outcome [7]: inactive

SMILES: FC1CC(F)(F)C(F)(F)C1(F)F (configuration not stated)
- outcome [1]: inactive
- outcome [10]: inactive
- outcome [2]: inactive
- outcome [3]: inactive
- outcome [8]: inactive
- outcome [7]: inactive

SMILES: CCc1c(Br)c(Br)c(Br)c(Br)c1Br
- outcome [1]: inactive
- outcome [2]: inactive
- outcome [3]: inactive
- outcome [9]: inactive
- outcome [5]: inactive
- AC50 [6]: 26.8 µM (active)
- outcome [7]: inactive

SMILES: C#C[C@]1(O)CC[C@H]2[C@@H]3CCc4cc(OC)ccc4[C@H]3CC[C@@]21C
- outcome [1]: inactive
- outcome [2]: inactive
- outcome [3]: inactive
- outcome [8]: inactive
- outcome [4]: inactive
- outcome [9]: inactive
- outcome [7]: inactive

SMILES: OCCCC(F)(F)C(F)(F)C(F)(F)C(F)(F)C(F)(F)C(F)(F)C(F)(F)F
- outcome [1]: inactive
- outcome [2]: inactive
- outcome [3]: inactive
- outcome [8]: inactive
- AC50 [9]: 79.1 µM (active)
- outcome [5]: inactive
- AC50 [6]: 16.6 µM (active) and 17.2 µM (active)
- AC50 [7]: 81.7 µM (active)
- outcome [7]: inactive

SMILES: CC(C)(C)C(=O)CC(=O)C(F)(F)C(F)(F)C(F)(F)F
- outcome [1]: inactive
- outcome [2]: inactive
- outcome [8]: inactive
- outcome [9]: inactive
- outcome [6]: inactive
- outcome [7]: inactive

SMILES: Oc1ccc(Nc2ccccc2)cc1
- outcome [1]: inactive
- outcome [2]: inactive
- outcome [8]: inactive
- outcome [9]: inactive
- outcome [6]: inactive
- outcome [7]: inactive

SMILES: O=S(=O)(OCCOC(F)(F)F)C(F)(F)F
- outcome [1]: inactive
- outcome [2]: inactive
- outcome [3]: inactive
- outcome [8]: inactive
- outcome [9]: inactive
- outcome [6]: inactive
- outcome [7]: inactive

SMILES: CCN(Cc1cccc(S(=O)(=O)O)c1)c1ccc(C(=C2C=CC(=[N+](CC)Cc3cccc(S(=O)(=O)O)c3)C=C2)c2ccc(O)cc2S(=O)(=O)[O-])cc1
- outcome [1]: inactive
- outcome [2]: inactive
- outcome [3]: inactive
- outcome [8]: inactive
- outcome [6]: inactive
- outcome [7]: inactive

SMILES: O=C(O)C(F)(F)C(F)(F)C(F)(F)F
- outcome [1]: inactive
- outcome [2]: inactive
- outcome [3]: inactive
- outcome [8]: inactive
- outcome [4]: inactive
- outcome [9]: inactive
- outcome [6]: inactive
- outcome [7]: inactive

SMILES: Nc1ccc(S(=O)(=O)Nc2nccs2)cc1
- outcome [1]: inactive
- outcome [10]: inactive
- outcome [3]: inactive
- outcome [8]: inactive
- outcome [9]: inactive
- outcome [5]: inactive
- outcome [6]: inactive
- outcome [7]: inactive

Reference: PubChem BioAssay (EPA / NIEHS)
